# Reference: PubChem BioAssay AID588726 (The Scripps Research Institute Molecular Screening Center, 2011)
# The whole screen tested about 360,000 compounds, of which about 8,200 (2.3%) were called active. The sample holds actives, similar compounds and a random draw of the others, so the mix is not that of the screen. Cut-off read from the data, not from the text of the source: active = inhibition above about 27%; inactive = the rest.
# Target: Fructose-bisphosphate aldolase (Mycobacterium tuberculosis (strain ATCC 25618 / H37Rv)) (UniProt P9WQA3)
# Assay: M. tuberculosis aldolase activity blockers – biochemical, fluorescence, strain H37Rv, primary screen (AID 588726);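 note: 0% = vehicle and 100% = reference inhibitor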
# Settings: purified M. tuberculosis FBA, fluorescence read-out, at 1 µM, active compounds read high
# Sequence of Fructose-bisphosphate aldolase (Mycobacterium tuberculosis (strain ATCC 25618 / H37Rv)) (P9WQA3 whole entry, looked up): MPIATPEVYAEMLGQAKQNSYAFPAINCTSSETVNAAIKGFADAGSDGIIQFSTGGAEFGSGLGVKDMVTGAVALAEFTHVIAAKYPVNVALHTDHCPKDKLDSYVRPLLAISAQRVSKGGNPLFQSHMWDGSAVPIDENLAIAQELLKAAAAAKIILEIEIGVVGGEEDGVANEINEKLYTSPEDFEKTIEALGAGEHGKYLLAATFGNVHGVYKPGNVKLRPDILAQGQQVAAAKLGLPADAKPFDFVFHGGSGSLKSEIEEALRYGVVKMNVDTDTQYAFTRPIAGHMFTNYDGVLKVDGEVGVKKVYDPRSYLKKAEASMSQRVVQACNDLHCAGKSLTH
row,SMILES,inhibition
1,Cc1cc(=O)n2nc(N3CCC(C(=O)Nc4c(F)c(F)c(F)c(F)c4F)CC3)sc2n1,-1.25% (inactive)
2,O=C(Cc1ccc(Br)cc1)NCCN1CCOCC1,1.41% (inactive)
3,CC1CCN(C(=O)Cn2nnnc2CN2CCOCC2)CC1,-0.01% (inactive)
4,O=C(NNc1c2ccccc2nc2ccccc12)c1cc2ccccc2cc1O,-10.4% (inactive)
5,O=C1CN(C(=O)COC(=O)C2CC(=O)N(Cc3ccco3)C2)c2ccccc2N1 (stereo unspecified),1.16% (inactive)
6,CCC(=O)Nc1ccc(-c2ccc(N3CCCCC3)nn2)cc1,4.9% (inactive)
7,Cc1ccccc1NC(=O)Cn1c(=O)n(CC2CCCO2)c(=O)c2ccccc21 (stereo unspecified),2.56% (inactive)
8,CC(C)c1ccc(Nc2nnc(SCC(=O)c3nnc(-c4ccccc4)o3)s2)cc1,-2.05% (inactive)
9,O=C(NC1CC2CCCC(C1)N2C(=O)N1CCCCC1)C1CCCCC1 (stereo unspecified),2.38% (inactive)
10,COc1ccc(CNC(=O)COC(=O)/C=C/c2ccc(S(=O)(=O)N3CCOCC3)cc2)cc1,-5.75% (inactive)
11,Cc1cccc(C(=O)Nc2ccc3c(c2)C(=O)N(CC(C)C)C3=O)c1,8.31% (inactive)
12,C=CC(=O)Nc1ccc(Nc2ccnc(Nc3ccc(N4CCN(C)CC4)cc3)n2)cc1,3.07% (inactive)
13,Cc1cc(C)c2nc(-c3ccco3)cc(C(=O)O)c2c1,105% (active)
14,COc1ccc2oc(N)nc2c1,0.46% (inactive)
15,CC1(C)Cc2c(sc(NC(=O)C(=O)N3CCOCC3)c2C#N)CO1,1.66% (inactive)
16,CC(=O)c1cnn(-c2cc(Oc3ccc(F)cc3)ncn2)c1C,2.98% (inactive)
17,CCOC(=O)N1CCC(NC(=O)CCc2cn(C)c3ccccc23)CC1,8.05% (inactive)
18,COC(=O)C1=C(N)Oc2cc(C)[nH]c(=O)c2C1c1ccc(Cl)cc1 (stereo unspecified),-1.06% (inactive)
19,Cc1ccc(S(=O)(=O)N2C[C@@H](C)[C@]3(C2)[C@H](O)[C@H](OC(=O)NCc2ccccc2)C[C@H]2C(=O)N(c4ccccc4)C(=O)[C@H]23)cc1,67.2% (active)
20,COc1ccccc1C(=O)COC(=O)CNS(=O)(=O)c1ccc(NC(C)=O)cc1,0.46% (inactive)
21,COc1ccc(NC(=S)NCC2CCN(c3ccc(OC)cc3)C2)cc1 (stereo unspecified),-3.11% (inactive)

row,SMILES,inhibition
1,Cc1ccc(C2Nc3cccc4cccc(c34)N2)cc1,49.3% (active)
2,C=CCn1c(N)c(S(=O)(=O)c2cccs2)c2nc3ccccc3nc21,163% (active)
3,CCCCN(C)CCC(=O)Nc1ccc(Cl)cc1,0.51% (inactive)
4,Cc1ccccc1NC(=O)COc1cccc2c1CCNC2=O,0.77% (inactive)
5,CCOC(=O)c1c(C)oc2cc(Sc3ccccc3)c(O)c(O)c12,-6.47% (inactive)
6,Cc1ccc(NC(=O)CSc2nnc(CNC(=O)c3ccccc3F)o2)cc1,0.75% (inactive)
7,COc1cccc(C(=O)Nc2ccc3nc4n(c(=O)c3c2)CCCCC4)c1,0.68% (inactive)
8,COc1ccc(CCNC(=O)c2ccccc2-c2ccccc2C(=O)O)cc1OC,2.28% (inactive)
9,CSCC[C@H](NC(=O)NC1CCCC1)C(=O)O,-1.95% (inactive)
10,CCN1CCCC1Cn1cnc2c([nH]c3cc(OC)ccc32)c1=O (stereo unspecified),1.27% (inactive)
11,O=C(COC(=O)CNS(=O)(=O)c1ccc(F)c(F)c1F)NC1CCCC1,-3.58% (inactive)
12,COc1ccc2cc(CCl)c(Cl)nc2c1,0.58% (inactive)
13,O=C(Nc1cccc(F)c1)[C@@H]1CCCN1,4.68% (inactive)
14,CCN1CCc2c(C#N)c(NCc3ccccc3)nc(NCCO)c2C1,33.9% (active)
15,Cc1ccc2c(Cl)c(C(=O)NCCCn3ccnc3)sc2c1,-2.28% (inactive)
16,CC(C)n1c(NCc2c[nH]c3ccccc23)nc2ccccc21,1.92% (inactive)
17,OC(CN=c1sc2ccccc2n1CC(O)COc1ccccc1)COc1ccccc1 (stereo unspecified),-7.04% (inactive)
18,C=CCn1c(-c2ccc(Cl)cc2)ccc(C#N)c1=O,1.41% (inactive)
19,COc1ccc2c(CC(=O)OCC(=O)Nc3ccccc3[N+](=O)[O-])coc2c1,2.62% (inactive)
20,Cc1ccc(C)c(C(O)c2ncc(-c3cccc4ccccc34)[nH]2)c1 (stereo unspecified),23.2% (inactive)
21,O=C(NCc1ccco1)c1cccc(-c2ccc3nncn3c2)c1,-0.68% (inactive)

row,SMILES,inhibition
1,O=C(Cc1coc2ccc3ccccc3c12)NCc1cccs1,0.72% (inactive)
2,O=C(CN(C(=O)CNC(=O)c1cccs1)c1cccc(F)c1)NC1CCCCC1,-0.45% (inactive)
3,Cc1cccc(N2CC(C(=O)Nc3ccccc3N3CCCC3)CC2=O)c1C (stereo unspecified),3.07% (inactive)
4,Cc1ccc(C(C(=O)NC2CCCCC2)N(C(=O)c2csnn2)C2CC2)o1 (stereo unspecified),1.93% (inactive)
5,Cc1cccc(C)c1NC(=O)c1ccc(CN2CCc3ccccc3C2)cc1,1.47% (inactive)
6,C[n+]1ccc(C(=O)NCc2ccccc2)cc1,3.53% (inactive)
7,CC(=O)Oc1c(C(=O)c2nnc(C)o2)c(=O)n(Cc2ccccc2)c2ccccc12,8.77% (inactive)
8,COc1ccccc1CN1CCNC(=O)C1CC(=O)N(C)CC1CCOCC1 (stereo unspecified),0.79% (inactive)
9,CCN(C(=O)CSc1cccc[n+]1[O-])c1ccccc1,0.35% (inactive)
10,Cc1ccc(S(=O)(=O)N2CCC(C)CC2)cc1C(=O)NCc1ccccn1,2.4% (inactive)
11,CCOC(=O)c1[nH]c2ccc(OC)cc2c1NC(=O)N1CCOCC1,28.4% (active)
12,COc1ccccc1C(=O)Nc1ccc(OCC(=O)N2CCCCC2)cc1,42.3% (active)
13,Cc1ccc(S(=O)(=O)N(CCCN(C)C)Cc2ccc3c(c2)OCO3)cc1,1.83% (inactive)
14,COc1ccc2cc(C(=O)C3CCCN(C(=O)c4sc(C)nc4C)C3)ccc2c1 (stereo unspecified),162% (active)
15,O=c1onc(-c2cccs2)n1Cc1ccccc1,1.37% (inactive)
16,CC1(C)C2CC[C@]3(C)C(CC=C4[C@@H]5C[C@@](C)(CO)CC[C@]5(C(=O)O)CC[C@]43C)[C@@]2(C)CC[C@@H]1O (stereo partly specified),0.29% (inactive)
17,COc1cccc(C2CC(c3ccccc3)=NN2S(=O)(=O)c2ccccc2)c1OC (stereo unspecified),0.19% (inactive)
18,CN(CCC#N)c1ncnc2scc(-c3ccccc3)c12,4.16% (inactive)
19,OCC[C@H]1C[C@H](O)[C@@H](O)[C@]2(CCc3ccccc3O2)O1,-1.81% (inactive)
